Compounds with a hit are over-represented: about 2.9% of the library has one in this group of screens.
GLP1R ag – GLP-1 receptor (human) agonism | 380,000 compounds, 0.007% hits | Potency, µM (titrated, usually from 45.6 µM), without a hit: at the highest dose activation, hits mostly activators | HEK293 GLP-1R CRE-luciferase, luminescence, 4-6 h; cells express a hypersensitive GLP-1R form | P43220; also: potency is read from the fitted curve at half-maximal effect; % of control where 0% means no effect
Target sequence (P43220 whole entry, looked up): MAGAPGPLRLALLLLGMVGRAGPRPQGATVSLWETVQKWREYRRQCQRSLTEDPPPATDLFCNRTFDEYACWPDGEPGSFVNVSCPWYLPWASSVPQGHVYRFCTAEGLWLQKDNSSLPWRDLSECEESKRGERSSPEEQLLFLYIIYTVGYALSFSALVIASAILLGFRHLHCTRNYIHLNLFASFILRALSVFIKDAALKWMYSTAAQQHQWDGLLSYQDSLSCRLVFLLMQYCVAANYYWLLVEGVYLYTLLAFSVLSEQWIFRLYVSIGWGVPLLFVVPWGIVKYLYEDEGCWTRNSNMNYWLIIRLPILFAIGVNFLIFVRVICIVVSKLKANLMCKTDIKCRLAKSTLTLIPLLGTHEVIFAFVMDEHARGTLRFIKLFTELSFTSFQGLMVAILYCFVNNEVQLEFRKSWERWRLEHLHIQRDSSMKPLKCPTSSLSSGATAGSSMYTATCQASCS
LDHA block – LDHA (human) enzyme inhibition | P00338 | purified LDHA, NADH/diaphorase-resazurin fluorescence; active compounds read low | activity change, % (values are at about 110 or 230 µM) | 480,000 compounds, 0.15% hits; in the data active = activity change below about -30%; inconclusive = mostly about -25% to -30%;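 also: plate controls were DMSO wells for no effect and wells without enzyme for full effect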
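Human LDH5 at 2 nM final in Tris HCl pH 7.4 with 0.06 mM NADH and 0.2 mM pyruvate, reacted 5 minutes at room temperature. Remaining NADH coupled via diaphorase/resazurin; resorufin fluorescence read at 0 and 20 minutes, normalized to enzyme-free and DMSO wells.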
p53 reactivator – restores transcriptional activity of mutant p53. H1299 p53-A138V BP100-luciferase reporter, luminescence, 24 h. Potency, µM (top dose mostly 92.2 µM), for the others: at the top dose activity change, positive = activation, most hits filed as activators. 320,000 compounds, 0.063% hits. AID 504706; also: potency is read from the fitted curve at half-maximal effect; % of control where 0% means no effect; nearly all actives have a fitted effect of over 45% in size
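H1299 (p53-null), stable ts p53-A138V + BP100-Luc; 1000 cells/well, Opti-MEM/10% FBS; cpd 4 pt, 1:5; 24 h, 37 deg C, 5% CO2; detection reagent 10 min RT; luminescence.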
HEK293 tox – cytotoxic in the GLP-1 receptor inverse agonist counter-screen; HEK293 cAMP-luciferase reporter cells, luminescence, 24 h; AID 624418; 410,000 compounds, 0.13% hits; Potency, µM (titrated, usually from 38.3 µM), for inactives: at the top dose activity change, negative = inhibition, usual class: inhibitors;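 also: loss of luciferase light is scored as toxicity; potency is read from the fitted curve at half-maximal effect; % is scaled to controls: 0 for no effect and ±100 for the full control effect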
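Quantitative HTS format, 1536 wells, 200 cells/uL seeded. Compounds: 23 nL, 24 h, 37 °C. Detection: luciferase reagent, luminescence at 12 min RT; decreased signal taken as cytotoxic.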
ClpP mod – qHTS Assay for Activators of ClpP; ATP-dependent Clp protease proteolytic subunit (Bacillus subtilis (strain 168)), P80244; AID 651965, 2013; Potency, µM (highest dose often 57.5 µM), without a hit: top-dose activity change, negative = active; 340,000 compounds, 1.9% hits; purified B. subtilis ClpP, FRET peptide cleavage, 20 min; active = well fitted falling curve with a large enough effect; inconclusive = small, poorly fitted or top-dose-only effect; inactive = no such curve, though single readings can be large or run the other way; also: potency is read from the fitted curve at half-maximal effect; the source files actives as falling curves though it sought activators and does not explain the sign; nearly all actives have a fitted effect of over 65% in size
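Buffer: 100 mM Tris/HCl pH8, 100 mM KCl, 0.05% low protease BSA, 2.5% glycerol, 0.01% Tween-20. ClpP 10 microg/mL final; 20 min RT; delta FRET normalized to ADEP and DMSO controls.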
GLP-1R inv ag – GLP-1 receptor (human) inverse agonism. P43220. HEK293 GLP-1R CRE-luciferase, luminescence, 24 h; GLP-1R form is constitutively active. Potency, µM (doses to about 38.3 µM), without a hit: at the top dose activity change, negative = inhibition, actives largely listed as inhibitors. 410,000 compounds, 1.6% hits; also: potency is read from the fitted curve at half-maximal effect; % is scaled to controls: 0 for no effect and ±100 for the full control effect; nearly all actives have a fitted effect of over 55% in size
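Inverse agonists were sought by their lowering of basal cAMP reporter luciferase output in HEK293 cells stably carrying constitutively active human GLP-1R, after 24 h compound treatment.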
* = called active by the depositor; ? = inconclusive; . = no result given. Unless noted, calls follow the shape of the dose curve; as a rule, active = well fitted curve in the direction sought with a large enough effect; inconclusive = small, poorly fitted or top-dose-only effect, or another doubt; inactive = no such curve, though single readings can be large; an effect the other way counts as inactive or inconclusive.

SMILES	GLP1R ag	LDHA block	p53 reactivator	HEK293 tox	ClpP mod	GLP-1R inv ag
CCOC(=O)c1cc(-c2ccccc2)n(CCCC(=O)Nc2ccc(CC)cc2)c1C	.	-11	.	-17%	?	10µM*
COc1cccc(C2C(C#N)=C(N)N(N(C)C)C3=C2C(=O)CC(C)(C)C3)c1 (centres undefined)	11%	-6	1%	8%	.	31%
O=C(CN1CCN(S(=O)(=O)c2ccc(F)cc2)CC1)Nc1cccc(C(F)(F)F)c1	-4%	3	3%	-4%	28µM*	0%
CN(CC(=O)Nc1ccc(F)cc1)C(=O)c1cn(-c2ccccc2)nc1-c1cccs1	-1%	0	-4%	6%	-6%	?
C(=C\c1ccccc1)/C=N/N1CCN(c2ccccn2)CC1	8%	-4	24%	-2%	-1%	3.5µM*
O=C(c1ccc(N2CCCC2)c([N+](=O)[O-])c1)N1CCN(S(=O)(=O)c2ccc(Cl)cc2)CC1	-10%	-1	-1%	-10%	-2%	10µM*
COc1ccc(S(=O)(=O)N(C)c2ccc(C(=O)Nc3ccccc3C(=O)N3CCOCC3)cc2)cc1	2%	-10	1%	-6%	-1%	17%
COc1ccccc1-c1cc(-c2ccccc2)nc(=O)[nH]1	12%	-1	-7%	-5%	4%	24%
CCOc1ccc(-n2nc(CO)c(C(=O)NCc3cccc(OC)c3)n2)cc1	.	-8	.	-1%	?	-18%
CCOC(=O)c1[nH]c2cc3c(cc2c1NC(=O)CN1CCC(C)CC1)OCO3	6%	3	-4%	-4%	11µM*	?
CN(CC(=O)N1CCN(c2ncccn2)CC1)S(=O)(=O)c1ccc(Cl)cc1	9%	-2	-1%	-5%	.	-8%
CN(CCOc1ccc(Cl)cc1)C(=O)CNS(=O)(=O)c1ccc(N(C)C)c([N+](=O)[O-])c1	16%	-4	-7%	?	1%	?
COc1ccc(NC(C)=[N+](C)CCNS(=O)(=O)c2ccc(Cl)cc2)cc1Cl	-3%	-14	-19%	-3%	1%	-15%
CCCc1cc(Nc2ccccc2OCC)n2ncnc2n1	14%	-3	-6%	58%	-2%	-14%
COc1cc2c(cc1NC(=O)CSc1nc3cc(Cl)ccc3s1)oc1ccccc12	-13%	-1	3%	-13%	5.6µM*	16%
Cc1cc(C)cc(NC(=S)NCC2CCN(C(C)c3ccccc3)C2)c1 (centres undefined)	7%	-3	13%	-28%	.	10µM*
COc1cc(/C=C(/C#N)c2ccccn2)cc(Br)c1OC	.	-1	.	.	.	.
Cc1c(C)n(CC(O)CN2CCN(C)CC2)c2ccccc12 (centres undefined)	8%	-1	-9%	-19%	4%	-27%
CN1CCCC(CC2Oc3ccccc3Sc3ccccc32)C1 (centres undefined)	-3%	-11	-12%	?	0%	5.6µM*
CC1CCC(C(C)C)C(OCC(O)CNC(C)(C)C)C1 (centres undefined)	12%	-6	9%	-15%	1%	11µM*
Cc1ccc(OCc2nnc(SCC(=O)NC3CCCCC3)n2C)cc1	6%	-3	3%	-6%	1%	-2%
CNC(=O)c1c(NC(=O)c2ccc(S(=O)(=O)N3CCCc4ccccc43)cc2)sc2c1CCN(C)C2	14%	-2	-2%	3%	0%	4.5µM*
